# Laboratory results reported in PubChem BioAssay (NCI).
# The panel holds about 79,000 compounds, 15% with a hit somewhere; the sample as a whole holds those more often. Values without a mark were called inactive. Activity calls are given as the source filed them. Rule as the data show it: active = growth inhibition above about 70%; inactive = the rest.
# Key:
# [1] = NCI Yeast Anticancer Drug Screen. Data for the rad50 strain (AID 155);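 also: 0% = growth of vehicle-only cultures of the same strain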; settings: S. cerevisiae rad50 strain growth inhibition, hits give high values
# Outline: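 Relative growth inhibition (compound vs vehicle) was measured in yeast with a defined repair-gene alteration.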
# [2] = NCI Yeast Anticancer Drug Screen. Data for the mec2-1 strain (AID 157); settings: S. cerevisiae mec2-1 strain, hits give high values
# Outline: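 Each compound was tested on mec2-1 yeast, a strain altered in DNA damage repair or cell cycle control. Growth inhibition is reported relative to vehicle.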
# [3] = NCI Yeast Anticancer Drug Screen. Data for the sgs1 mgt1 strain (AID 161);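 also: 0% = growth of cultures given vehicle only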; settings: S. cerevisiae sgs1 mgt1 strain, hits give high values
# Outline: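 Genetically altered yeast, compound exposure, growth inhibition relative to vehicle.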
# [4] = NCI Yeast Anticancer Drug Screen. Data for the cln2 rad14 strain (AID 165);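 also: 0% = growth equal to vehicle treated cultures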; settings: S. cerevisiae cln2 rad14 strain, hits give high values
# Outline: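 Test compounds were added to cln2 rad14 yeast cultures; inhibition of growth was then determined by comparison with vehicle treatment.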
# [5] = NCI Yeast Anticancer Drug Screen. Data for the bub3 strain (AID 167); settings: S. cerevisiae bub3 mutant strain, hits give high values
# Outline: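 Screening used yeast with an engineered genetic alteration affecting cell cycle control. Compound-exposed cultures were compared with vehicle cultures, and reduced growth was taken as inhibition.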
# [6] = NCI Yeast Anticancer Drug Screen. Data for the mlh1 rad18 strain (AID 175); settings: S. cerevisiae mlh1 rad18 strain growth inhibition, hits give high values
# Outline: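 Inhibition values reflect reduced growth of mutant yeast versus vehicle-treated controls following compound exposure; the mutations affect DNA damage repair.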
# [7] = at 5.0 µM (retest, dose inferred, filed as 0.5)
# [8] = at 50.0 µM (retest, dose inferred, filed as 5.0)
Compound,"growth inhibition [1, 7]","growth inhibition [1, 8]",growth inhibition ([1]; at 50.0 µM),"growth inhibition [2, 7]","growth inhibition [2, 8]",growth inhibition ([2]; at 50.0 µM),"growth inhibition [3, 7]","growth inhibition [3, 8]",growth inhibition ([3]; at 50.0 µM),"growth inhibition [4, 7]","growth inhibition [4, 8]",growth inhibition ([4]; at 50.0 µM),"growth inhibition [5, 7]","growth inhibition [5, 8]",growth inhibition ([5]; at 50.0 µM),"growth inhibition [6, 7]","growth inhibition [6, 8]",growth inhibition ([6]; at 50.0 µM)
NC(=O)N/N=C/C(O)C(O)C(O)C(O)CO (configuration not stated),0%,44%,77.1% (active),-4%,1%,59.9%,-1%,16%,35.5%,0%,26%,6.55%,-5%,7%,36.1%,-4%,20%,19.7%
CCCN(CCC)CCNc1ccc(C)c2sc3ccccc3c(=O)c12,19%,99% (active),99.7% (active),4%,100% (active),99.7% (active),42%,100% (active),99.5% (active),19%,99% (active),99.5% (active),35%,99% (active),99.4% (active),31%,99% (active),99.5% (active)
O=NNc1ccc2cc3ccc(NN=O)cc3nc2c1,16%,25%,43.2%,6%,26%,-11.1%,7%,24%,52.5%,11%,24%,27.7%,9%,14%,34.6%,15%,31%,52.7%
CC(CN(C)C)C(=O)c1cn(C)c2ccccc12 (configuration not stated),1%,3%,9%,5%,2%,16.8%,-2%,3%,30.3%,3%,4%,12.6%,-2%,-4%,-9.05%,-2%,1%,70.2% (active)
C(#Cc1ccccc1)Sc1ccccc1,6%,4%,12.9%,-9%,14%,31.1%,1%,18%,65.7%,6%,6%,23.1%,29%,9%,-30.8%,4%,11%,56.4%
CCCCCCCCCCCCCCNCC(OCC)OCC,69%,98% (active),90.7% (active),62%,99% (active),93.4% (active),83% (active),99% (active),93.2% (active),61%,98% (active),90.5% (active),75% (active),99% (active),91.5% (active),85% (active),98% (active),91% (active)
CSc1c(C)n([O-])c2cc(Cl)c(Cl)cc2[n+]1=O,20%,94% (active),79.8% (active),14%,93% (active),86% (active),24%,99% (active),85.4% (active),17%,87% (active),64.4%,24%,96% (active),79.2% (active),23%,97% (active),92.3% (active)
COC(=O)c1c(COC(=O)NC(C)C)c2n(c1C)CS(=O)(=O)C2,-38%,-8%,97.3% (active),3%,5%,98.5% (active),-3%,31%,98.4% (active),-6%,-20%,98% (active),-18%,3%,97% (active),-35%,-32%,97.7% (active)
O=C(Nc1ccccc1-c1nn(CN2CCNCC2)c(=S)n(CN2CCNCC2)c1=O)C(F)(F)F,0%,17%,7.5%,0%,10%,25.9%,-2%,13%,12.6%,-4%,10%,68.1%,1%,0%,8.65%,-2%,14%,38.6%
